Records with an inconclusive call do not appear. The source made the active and inactive calls. The call rests on the fitted dose curve; in most records, active means well fitted inhibition curve with a large enough effect; inconclusive means small, poorly fitted or top-dose-only effect; inactive means flat fitted curve, though single readings scatter.
biological target: Calcium and integrin-binding protein 1 (Homo sapiens) (UniProt Q99828); experiment: Primary qHTS for Identification of Calcium Integrin Binding Protein 1 (CIB1) Competitor (AID 1508620); conditions: CIB1-GST / FITC-alphaIIb peptide fluorescence polarization; series mostly up to 114 µM; activity change, negative = inhibition: at the top concentration;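 further: GST tagged CIB1 binding a fluorescein labelled alphaIIb integrin peptide tracer; top concentration of the series differs between compounds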
Procedure, shortened: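 Fluorescence polarization competition: CIB1-GST (1 uM final) preincubated with compound 15 min at room temperature, then FITC-labeled alphaIIb peptide (100 nM final) added for another 15 min. Polarization read at Ex 480/Em 540.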
On the % scale 0 is the no-effect control and ±100 the full control effect.

Calcium and integrin-binding protein 1 (Homo sapiens), sequence (Q99828 whole entry, looked up): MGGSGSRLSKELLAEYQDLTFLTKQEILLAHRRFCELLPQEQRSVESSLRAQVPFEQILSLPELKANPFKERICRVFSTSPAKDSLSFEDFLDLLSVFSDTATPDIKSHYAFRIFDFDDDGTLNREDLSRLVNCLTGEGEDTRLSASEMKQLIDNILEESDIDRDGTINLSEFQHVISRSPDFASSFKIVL

| Structure (SMILES) | activity change, negative = inhibition | Potency |
| --- | --- | --- |
| Brc1cnc2nc(SCc3ccccc3)[nH]c2c1 | 0.0892% (inactive) |  |
| Cn1nnnc1Sc1ncnc2scc(-c3cc4ccccc4o3)c12 | -2.56% (inactive) |  |
| COc1ccc(NC(=O)c2cnn3c(C)cc(C)nc23)cc1OC | 3% (inactive) |  |
| c1ccc(CN(Cc2ccccc2)Cc2nnc(-c3cc4ccccc4[nH]3)o2)cc1 | -1.42% (inactive) |  |
| O=C(O)c1ccc(CSc2nnc(-c3cccc(S(=O)(=O)NC4CCCC4)c3)n2-c2ccc(F)cc2)cc1 | 1.49% (inactive) |  |
| CCOC(=O)c1nn(-c2ccccc2)c(=O)c2c(N)sc(C)c12 | -9.43% (inactive) |  |
| O=C(Nc1ccccc1)Nc1nc(Nc2cc(F)cc(F)c2)nc(NC2CCCC2)n1 | -1.92% (inactive) |  |
| N#Cc1c(-c2cccc(C(F)(F)F)c2)no[n+]1[O-] | -0.333% (inactive) |  |
| O=C(O)c1ccc2c(c1)C(=O)N([C@H](Cc1ccc([N+](=O)[O-])cc1)C(=O)O)C2=O | 0.168% (inactive) |  |
| O=C(O)c1ccc2c(c1)C(=O)N([C@H](Cc1ccc(Cl)cc1)C(=O)O)C2=O | -0.712% (inactive) |  |
| CC(=O)Nc1ccc(-c2c(NC(C)=O)sc3c2CCNC3)cn1 | -16.3% (inactive) |  |
| COc1ccc(C2Nc3ccccc3C(=O)N2Cc2ccc3c(c2)OCO3)cc1COc1c(C)cc(NC(C)=O)cc1C (stereo not drawn) | -1.89% (inactive) |  |
| CCc1nn2c(=O)cc(NC3CNC3)nc2s1 | 0.892% (inactive) |  |
| O=S(=O)(Nc1cccc2cccnc12)c1ccc2ccccc2c1 | -3.92% (inactive) |  |
| O=C1c2ccccc2C(=O)N1c1cnc2ccccc2c1 | 3.71% (inactive) |  |
| CCOC(=O)C1CCN(c2nc(-c3ccc(Br)cc3)cs2)CC1 | -0.614% (inactive) |  |
| O=C(Nc1ccc2ccccc2c1)Nc1nnc(-c2ccccc2F)s1 | 7.05% (inactive) |  |
| Cc1ccc(NC(=O)CN2C(=O)N/C(=C\c3cccn3-c3ccc(C(=O)O)cc3)C2=O)cc1 |  | inactive |

Reference: PubChem BioAssay (NCATS)
